By inhibition is commonly meant the relative decrease from the control value, in per cent.

Where “and” joins values, the source holds several entries; their conditions need not be identical. Equal entries are not always repeated. The campaign covered roughly 340,000 compounds. About 1,000 (0.29%) were called active. A selection follows. Entries with a potency or affinity are not part of this list. Unmarked numbers belong to inactive results. Cut-off read from the data, not from the text of the source: inconclusive = inhibition above about 27% without an active follow-up result; inactive = below that.

This assay is described as follows: H1N1 influenza NS1A inhibitors, functional cell based assay (AID 504329). The note with it: percent inhibition, at 12.5 µM, stronger effect = higher value.
Take `CCCOc1ccc(C(C)=O)cc1CSc1nc(O)cc(=O)[nH]1`: the inhibition was 4.86%.
The result for `COc1ccc(C(=O)NCC(=O)N2CCN(C(=O)c3ccco3)CC2)cc1` reads -3.4%.
Under `O=C(COc1c(Br)cc(Br)cc1Br)N/N=C/c1ccco1` stands -0.44%; under `CN(C)CCCNc1c2ccccc2nc2ccccc12`, -0.82%.
Regarding `CN(C)CCCNC(=O)c1ccc(-c2ccccc2)cc1`, the inhibition is -6.67%.
Under `CN(C)CCCNC(=O)c1ccccn1` stands -2.43%; under `COc1cc(NCc2ccccc2O)c2ncccc2c1`, -8.87%.
For `CC(C)C(=O)N1CCC(n2nccc2NC(=O)CCOc2ccccc2)CC1`, the inhibition was 0.18%.
Regarding `COc1ccc(/C=N/NC(=O)CN2CCS(=O)(=O)CC2)cc1`, the inhibition was -0.94%.
As to `CCOC(=O)c1[nH]c2c(c1-c1ccccc1)C(=O)CC(c1ccc(OC)c(OC)c1)C2` (stereo not given), the inhibition was 8.75%.
Consider `O=C(NC(Cc1ccccc1)C(=O)O)/C(=C/c1ccccc1)NC(=O)c1ccc(Br)o1` (stereo not given), for which the inhibition is 3.22%.
For the molecule `CCCCCn1c(=NC(=O)c2cccnc2)c(C#N)cc2c(=O)n3cccc(C)c3nc21`, the inhibition was -3.21%.
With `O=C(COC(=O)c1cccc(S(=O)(=O)NCc2ccccc2)c1)c1ccccc1`, the inhibition is 3.76%.
Consider `O=C(NCC(c1cccs1)N1CCOCC1)c1ccc(Cl)c(S(=O)(=O)N2CCOCC2)c1` (stereo not given), for which the inhibition was -3.43%.
`Nc1nonc1-n1nnc(C(=O)N/N=C/c2ccccc2Br)c1CN1CCCC1`: the inhibition is 1.45%.
Consider `CC1CCN(Cc2c(C(=O)N/N=C/c3ccccc3O)nnn2-c2nonc2N)CC1`, for which the inhibition is -0.06%.
Under `O=C(CN1C(=O)c2cccc3cccc1c23)NCC1CCCO1` (stereo not given) stands 7.9%; under `Cc1[nH]c(=O)c(C#N)c(C)c1CSc1ncccn1`, -0.63%; under `CN(C)c1ccc(NC(=S)c2ccc3ccccc3n2)cc1`, 5.3%.
Turning to `S=C(Nc1ccccc1)c1ccccn1`, the inhibition was 3.81%.
With `Cc1cc(C)c2oc(C(=O)N(Cc3ccccc3)C3CCS(=O)(=O)C3)cc(=O)c2c1` (stereo not given), the inhibition was -2.06%.
On to `CC1(C)SC2c3ccccc3C(=O)N2C1C(=O)O` (stereo not given), for which the inhibition was -0.07%.
On to `CC1(C)S[C@@H]2[C@H](NC(=O)Cc3ccccc3)C(=O)N2[C@H]1C(=O)O`, for which the inhibition is -10.5% and 1.49%.
Under `CC(C)C[C@H]1COCCS(=O)(=O)N1Cc1cccc(C(F)(F)F)c1` stands -20%; under `O=C(NC1CCCCC1)C1CCN(c2nnnn2-c2ccccc2)CC1`, -1.63%.
Consider `Cc1ccc(SCC(=O)NCc2ccccc2)cc1`, for which the inhibition is -3.04%.
Take `Cc1ccccc1NC(=O)N(C(C)C)C(C)C`: the inhibition is -12.5%.
In the case of `O=C(Nc1ccccc1NC(=O)NC1CCCCC1)NC1CCCCC1`, the inhibition was 14%.
Regarding `Nc1c(NC2CCCCC2)c2ccccc2oc1=O`, the inhibition is 4.37%.
On to `Cc1nc(NC(=O)c2cc3c(C)nn(-c4ccccc4)c3s2)sc1C(=O)Nc1ccccc1`, for which the inhibition is 0.17%.
`COc1ccc(N2CC(C(=O)N/N=C/c3ccccc3)CC2=O)cc1` (stereo not given): the inhibition was -7.3%.
In the case of `COc1ccc(-c2cc(-c3ccccc3)[n+](C)c(-c3ccccc3)c2)cc1`, the inhibition was -1.4%.
For `COc1ccc2c(c1)c(=O)cc(-c1ccccc1)n2C`, the inhibition was 0.17%.
For the molecule `CN(C)c1ccc(-c2n(C)c3ccccc3[n+]2C)cc1`, the inhibition is 28.5%.
Turning to `CN(C)c1ccc(/C=N/c2cc(-c3ccccc3)nn2-c2ccccc2)cc1`, the inhibition was -1.42%.
In the case of `CCCCC1(C)OC(=O)C(=Cc2ccc(N(C)C)cc2)C(=O)O1` (stereo not given), the inhibition was 0.99%.
Regarding `C[n+]1c(-c2ccccc2)cc2c(=Cc3ccccc3)c3ccccc3n21`, the inhibition was -16.8%.
Turning to `CN(C)c1ccc(/C=C2\SC(=O)N(CC(O)Cn3c4ccccc4c4ccccc43)C2=O)cc1` (stereo not given), the inhibition was -1.11%.
Regarding `CN(c1ccc(Cl)cc1)c1cc(=O)n(C)c2ccccc12`, the inhibition was 3.91%.
With `CC(C)(C)CN1CCNC[C@H]1Cc1cccc2ccccc12`, the inhibition was 4.41%.
Consider `CNCC(O)c1cc(OCc2ccccc2)c(OCc2ccccc2)cc1F` (stereo not given), for which the inhibition is 2.8%.
Consider `Cc1cc(Nc2cccc(F)c2)n2c(n1)nc1ccccc12`, for which the inhibition is -4.78%.
As to `CC(Sc1nnc(C2CC2)n1C1CC1)C(=O)c1ccc(F)cc1` (stereo not given), the inhibition is -11.2%.
As to `Clc1cccc(Cl)c1CSc1nnc([C@@H]2CCCN2)o1`, the inhibition was -1.85%.
Regarding `CC(=O)N1CCN(C(=O)COC(=O)CNC(=O)c2ccccc2C)CC1`, the inhibition was -1.13%.
Take `Cc1ccc(CNCC(O)(c2ccccc2)c2ccc(Cl)cc2)cc1` (stereo not given): the inhibition was 6.37%.
The result for `Cn1c(SCC(=O)N2CCCC2=O)nnc1-c1ccccc1F` reads 6.14%.
Take `COc1cc(C=c2c3ccccc3n3c2cc(-c2ccccc2)[n+]3C)cc(OC)c1OC`: the inhibition is 6.14%.
As to `CN(C)c1ccc(/C=C2\CCCc3c2nc2ccccc2c3C(=O)O)cc1`, the inhibition was 2.2%.
In the case of `CN(C)c1ccc(/C=C/c2nc3ccccc3c(=O)n2-c2ccc(C(=O)O)cc2)cc1`, the inhibition was -25.3%.
In the case of `CCOC(=O)c1cccc(NC(=O)c2ccc(N(C)C)cc2)c1`, the inhibition was 5.77%.
In the case of `C[n+]1c(-c2ccccc2)cc(-c2ccc(O)cc2)cc1-c1ccccc1`, the inhibition was -0.313%.
Consider `COc1ccc(C(=O)c2ccc(N(C)C)cc2)c2ccccc12`, for which the inhibition is 11.2%.
Take `CN(C)c1ccc(C=c2c3ccccc3n3c2c2ccccc2[n+]3C)cc1`: the inhibition is 21%.
In the case of `CCOC(=O)c1cc2c(C)n(-c3ccc(N(C)C)cc3)c(C)c2cc(C(=O)OCC)c1=O`, the inhibition is -3.74%.
The result for `COc1ccc(C)cc1NS(=O)(=O)c1ccc2c(c1)N(C)CCO2` reads 3.31%.
For `COC(=O)C1CN(C(=O)c2ccc(OC(F)F)cc2)c2ccccc2O1` (stereo not given), the inhibition is 8.47%.
As to `CN(CC(=O)Nc1ccccc1Cl)CC(=O)N1CCc2ccccc21`, the inhibition was -8.6%.
Regarding `CCOc1ccc(CC(=O)Nc2nccs2)cc1OCC`, the inhibition was -1.94%.
In the case of `C=CCNc1nc(N)c([N+](=O)[O-])c(Nc2cccc(Cl)c2)n1`, the inhibition was 3.17%.

The record behind these values is PubChem BioAssay AID504329 (Southern Research Specialized Biocontainment Screening …, 2011).
